These results are taken from PubChem BioAssay.

A number with no mark means an inactive call. For part of these data: Entries with a potency or affinity are not part of this list. Active and inactive are the calls of the source. Unless noted, the rule behind the calls is not given here.

Assay [1] in a line: antimalarial activity against Dd2 strain (AID 2302;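 active = growth inhibition above 50% at the single 2 µM test dose, taken to imply half-maximal potency below 2 µM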;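 note: 0% = DMSO untreated growth and 100% = chloroquine plus artemisinin killed control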). Particulars: P. falciparum Dd2 in RBCs, LDH growth readout, 72 h; at 2 µM; active compounds read high.
Assay [2] is described as follows: HepG2 cytotoxicity, primary screen, cytotoxicity control for P. falciparum antimalarial project, cell-based, ATP luminescence (AID 2303;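 active = inhibition above 50%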;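 note: 0% = DMSO wells and 100% = digitonin-killed cells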). Particulars: HepG2 viability, 24-48 h, at 10 µM, active compounds read high.
For assay [3], the target named is L-lactate dehydrogenase (Plasmodium falciparum (isolate CDC / Honduras)) (UniProt Q27743). The assay can be described thus: PfLDH activity inhibition – cell lysate, 3D7 strain, counter-screen for P. falciparum growth inhibition project (AID 2304).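 Note: 0% = vehicle and 100% = reference inhibitor.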 Particulars: P. falciparum 3D7 crude extract, LDH APAD/NBT absorbance; at 2 µM; active compounds read high.
L-lactate dehydrogenase (Plasmodium falciparum (isolate CDC / Honduras)), sequence (Q27743 whole entry, looked up): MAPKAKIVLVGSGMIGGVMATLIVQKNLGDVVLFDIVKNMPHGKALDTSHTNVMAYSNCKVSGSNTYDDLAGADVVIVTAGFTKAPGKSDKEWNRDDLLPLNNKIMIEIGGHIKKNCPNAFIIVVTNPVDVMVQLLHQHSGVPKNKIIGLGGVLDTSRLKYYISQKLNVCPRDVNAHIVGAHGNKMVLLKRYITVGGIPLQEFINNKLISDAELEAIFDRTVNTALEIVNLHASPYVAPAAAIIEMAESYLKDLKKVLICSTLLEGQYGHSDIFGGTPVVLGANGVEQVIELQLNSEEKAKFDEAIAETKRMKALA
The nature of assay [4]: inhibition of 3D7 malaria parasite growth – strain 3D7 (AID 2306).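 Note: 0% = DMSO wells and 100% = chloroquine plus artemisinin control wells.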 The note with it: P. falciparum 3D7 erythrocytic growth, LDH absorbance, 72 h; at 2 µM; active compounds read high.
Assay [5] addresses Calcium-dependent protein kinase 1 (Plasmodium falciparum (isolate 3D7)) (UniProt P62344). The assay can be described thus: PfCDPK1 kinase inhibitors, biochemical, TCAMS library (AID 1159585; cut-off not given, nearly all actives have IC50 up to about 0.98 µM;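 note: inhibitors leave more ATP so luminescence rises with inhibition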). The note with it: recombinant PfCDPK1, Kinase-Glo ATP depletion luminescence.
Assay [6] addresses Plasmodium falciparum protein kinase 6 (PK6, PF3D7_1337100) (UniProt Q8IDW1). Put plainly: PfPK6 kinase inhibitors, biochemical, TCAMS library (AID 1159586). Particulars: recombinant PfPK6, Kinase-Glo ATP depletion luminescence.
The target in assay [7] is Protein kinase 7 (PK7), Plasmodium falciparum 3D7 (PF3D7_0213400) (UniProt Q7YTF7). The assay can be described thus: inhibition of Plasmodium PK7 catalytic activity – biochemical, TCAMS antimalarial set, Kinase-Glo luminescence (AID 1159587). The note with it: recombinant PfPK7, Kinase-Glo ATP depletion luminescence.
Protein kinase 7 (PK7), Plasmodium falciparum 3D7 (PF3D7_0213400), sequence (Q7YTF7 1-343): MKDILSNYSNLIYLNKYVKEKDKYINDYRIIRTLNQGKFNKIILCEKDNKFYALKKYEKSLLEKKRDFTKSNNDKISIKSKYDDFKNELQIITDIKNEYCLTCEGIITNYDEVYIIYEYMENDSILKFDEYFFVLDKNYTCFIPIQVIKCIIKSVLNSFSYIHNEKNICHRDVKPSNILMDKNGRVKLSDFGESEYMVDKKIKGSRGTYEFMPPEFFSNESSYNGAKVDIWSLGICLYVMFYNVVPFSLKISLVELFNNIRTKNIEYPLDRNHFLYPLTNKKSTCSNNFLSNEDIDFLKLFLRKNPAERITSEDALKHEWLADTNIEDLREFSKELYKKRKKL
For assay [8], the target named is Calcium-dependent protein kinase 4 (Plasmodium falciparum (isolate 3D7)) (UniProt Q8IBS5). The assay can be described thus: PfCDPK4 kinase inhibitors, biochemical, TCAMS library (AID 1159588; cut-off not given, nearly all actives have IC50 up to about 0.91 µM). Particulars: recombinant PfCDPK4, Kinase-Glo ATP depletion luminescence.
Calcium-dependent protein kinase 4 (Plasmodium falciparum (isolate 3D7)), sequence (Q8IBS5 whole entry, looked up): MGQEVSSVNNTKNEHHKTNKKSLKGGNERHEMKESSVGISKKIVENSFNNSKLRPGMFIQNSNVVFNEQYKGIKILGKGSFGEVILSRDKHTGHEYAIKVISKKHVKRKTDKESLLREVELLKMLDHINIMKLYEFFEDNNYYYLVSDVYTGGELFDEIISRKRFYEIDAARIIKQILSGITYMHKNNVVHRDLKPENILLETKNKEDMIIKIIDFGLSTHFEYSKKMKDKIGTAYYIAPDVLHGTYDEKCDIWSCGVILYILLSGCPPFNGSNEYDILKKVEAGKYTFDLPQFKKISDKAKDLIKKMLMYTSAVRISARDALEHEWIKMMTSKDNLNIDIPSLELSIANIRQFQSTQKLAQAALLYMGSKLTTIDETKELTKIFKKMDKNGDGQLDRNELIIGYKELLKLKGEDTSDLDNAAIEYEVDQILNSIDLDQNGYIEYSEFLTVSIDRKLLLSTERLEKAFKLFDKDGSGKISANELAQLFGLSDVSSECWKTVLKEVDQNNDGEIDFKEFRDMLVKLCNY

Plasmodium falciparum protein kinase 6 (PK6, PF3D7_1337100), sequence (Q8IDW1 1-305): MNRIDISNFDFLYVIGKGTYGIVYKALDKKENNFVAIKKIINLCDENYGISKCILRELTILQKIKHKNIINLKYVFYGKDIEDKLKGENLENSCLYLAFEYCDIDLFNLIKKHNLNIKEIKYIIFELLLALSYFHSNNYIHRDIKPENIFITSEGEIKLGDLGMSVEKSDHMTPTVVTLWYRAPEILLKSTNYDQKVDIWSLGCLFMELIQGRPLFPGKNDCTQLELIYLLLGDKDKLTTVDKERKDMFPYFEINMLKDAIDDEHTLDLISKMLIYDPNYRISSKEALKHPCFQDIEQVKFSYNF
Calcium-dependent protein kinase 1 (Plasmodium falciparum (isolate 3D7)), sequence (P62344 whole entry, looked up): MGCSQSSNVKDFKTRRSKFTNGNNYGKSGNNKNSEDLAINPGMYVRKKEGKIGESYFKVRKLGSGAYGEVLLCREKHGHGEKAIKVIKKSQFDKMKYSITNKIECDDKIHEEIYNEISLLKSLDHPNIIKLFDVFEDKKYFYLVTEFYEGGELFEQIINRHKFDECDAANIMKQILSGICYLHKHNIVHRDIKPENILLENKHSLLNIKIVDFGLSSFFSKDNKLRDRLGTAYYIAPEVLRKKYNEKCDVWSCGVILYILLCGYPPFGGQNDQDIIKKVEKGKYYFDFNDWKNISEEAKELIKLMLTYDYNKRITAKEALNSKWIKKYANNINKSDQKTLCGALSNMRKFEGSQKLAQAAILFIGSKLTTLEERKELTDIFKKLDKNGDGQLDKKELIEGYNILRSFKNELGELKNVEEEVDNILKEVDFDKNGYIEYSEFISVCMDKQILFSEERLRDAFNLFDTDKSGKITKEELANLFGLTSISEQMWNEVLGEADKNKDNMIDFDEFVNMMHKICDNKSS

`COc1ccc2nccc([C@@H](O)CN3CCC(NC(=O)c4cc5c(F)cc(F)cc5[nH]4)CC3)c2c1`: the growth inhibition is 98% (active) in assay [1] and 101% (active) in assay [4]. Also, the results for the inhibition in assay [2] and in assay [3] were 33% and -1%, respectively. The result in assay [5], in assay [6], in assay [7] and in assay [8] was inactive.
With `CC(C)Oc1ccccc1-c1csc(C(=O)NCC2CCN(Cc3ccc(C(C)(C)C)cc3)C2)c1` (centres undefined), the growth inhibition in assay [1] is 45%; in assay [4] it was 90% (active). The values for the inhibition in assay [2] and in assay [3] were 59% (active) and 2%, respectively. In addition, the result in assay [5], in assay [6], in assay [7] and in assay [8] was inactive.
As to `CC(C)N1CCC(NC(=O)N2CCCN(c3ncnc4cc(-c5ccc(Cl)cc5)sc34)CC2)CC1`, the growth inhibition is 7% in assay [1] and 81% (active) in assay [4]. Besides, the values for the inhibition in assay [2] and in assay [3] were 6% and 7%, respectively. Moreover, the result in assay [5], in assay [6], in assay [7] and in assay [8] was inactive.
As to `O=C(/C=C/c1cccc(Cl)c1)NCCCCCN1CCC(c2c[nH]c3ccccc23)CC1`, the growth inhibition was 17% in assay [1] and 89% (active) in assay [4]. Also, the figures for the inhibition in assay [2] and in assay [3] were 46% and -2%, respectively. Moreover, the outcome in assay [5], in assay [6], in assay [7] and in assay [8] was inactive.
As to `Cc1cc2[nH]c(-c3ccc(C(=O)NCCCN4CCN(c5cccc(Cl)c5)CC4)s3)nc2cc1Cl`, the growth inhibition in assay [1] is 93% (active); in assay [4], 100% (active). The inhibition in assay [2] is 7%; in assay [3], -1%. Moreover, the result in assay [5], in assay [6], in assay [7] and in assay [8] was inactive.
Regarding `COc1ccc2cc(C=NNc3nc4ccccc4[nH]3)c(Cl)nc2c1`, the growth inhibition in assay [1] is 90% (active); in assay [4], 100% (active). The inhibition is 2% in assay [2] and -2% in assay [3]. In addition, the result in assay [5], in assay [6], in assay [7] and in assay [8] was inactive.
Turning to `O=c1cc(NCCC(CNCCc2ccccc2)NCc2cc(Br)cc(Br)c2)[nH]c2ccccc12` (centres undefined), the growth inhibition in assay [1] is 47%; in assay [4], 98% (active). For the same molecule, the inhibition in assay [2] is 3%; in assay [3], -6%. The result in assay [5], in assay [6], in assay [7] and in assay [8] was inactive.
Take `CC(C)[C@H](NC(=O)NC1CCC(CCN2[C@@H]3CC[C@H]2CC(OC(=O)C(CO)c2ccccc2)C3)CC1)C(O)(c1ccccc1)c1ccccc1` (some centres undefined): the growth inhibition is 4% in assay [1] and 90% (active) in assay [4]. In addition, the values for the inhibition in assay [2] and in assay [3] were 17% and 1%, respectively. Moreover, the outcome in assay [5], in assay [6], in assay [7] and in assay [8] was inactive.
In the case of `O=C(COc1cnc2ccccc2n1)Nc1ccccc1Sc1ccc(Cl)cc1`, the growth inhibition in assay [1] and in assay [4] was 100% (active) throughout. Also, the inhibition in assay [2] and in assay [3] was 6% in each case. Further, the result in assay [5], in assay [6], in assay [7] and in assay [8] was inactive.
In the case of `CC(C)N(CCOc1ccc2c(c1)N(C(=O)Nc1ccc(Cl)c(Cl)c1)CC2)C(C)C`, the growth inhibition in assay [1] was 39%; in assay [4], 101% (active). The inhibition is 15% in assay [2] and 3% in assay [3]. The result in assay [5], in assay [6], in assay [7] and in assay [8] was inactive.
Regarding `C#CCOc1ccc2ccccc2c1CNCCCCCCNCc1c(OCC#C)ccc2ccccc12`, the growth inhibition in assay [1] is 98% (active); in assay [4] it was 100% (active). Further, the inhibition in assay [2] was 100% (active); in assay [3], -3%. The result in assay [5], in assay [6], in assay [7] and in assay [8] was inactive.
`Cc1cc2nc(-c3ccc(C(=O)NCc4cccc(C(F)(F)F)c4)cc3)[nH]c2cc1C`: the growth inhibition was 34% in assay [1] and 98% (active) in assay [4]. Further, the inhibition in assay [2] is 4%; in assay [3], -9%. For the same molecule, the result in assay [5], in assay [6], in assay [7] and in assay [8] was inactive.
In the case of `Fc1ccc([C@H]2N=C(SCCSC3=N[C@H](c4ccc(F)cc4)[C@H](c4ccc(F)cc4)N3)N[C@H]2c2ccc(F)cc2)cc1`, the growth inhibition in assay [1] was 69% (active); in assay [4], 99% (active). Besides, the inhibition in assay [2] was 18%; in assay [3], -5%. Also, the outcome in assay [5], in assay [6], in assay [7] and in assay [8] was inactive.
Regarding `O=C(Nc1ccc(-c2nc3ccccc3[nH]2)cc1)c1ccc(S(=O)(=O)N2CCCCC2)cc1`, the growth inhibition in assay [1] was 6%; in assay [4] it was 95% (active). Moreover, the inhibition in assay [2] is 23%; in assay [3], 2%. Further, the outcome in assay [5], in assay [6], in assay [7] and in assay [8] was inactive.
Take `CCOC(=O)c1ccc(NC(=O)N(Cc2ccc(-c3ccc(CN4CCNCC4)cc3)cc2)C2CCN(Cc3ccccc3)CC2)cc1`: the growth inhibition was 93% (active) in assay [1] and 102% (active) in assay [4]. Besides, the inhibition is 14% in assay [2] and 3% in assay [3]. Besides, the result in assay [5], in assay [6], in assay [7] and in assay [8] was inactive.
Take `O=C(/C=C/c1ccc(Cl)cc1)NCCCCCN1CCC(C(=O)Nc2ccc(Cl)c(Cl)c2)CC1`: the growth inhibition is -4% in assay [1] and 100% (active) in assay [4]. Further, the inhibition in assay [2] was 47%; in assay [3] it was -3%. Further, the outcome in assay [5], in assay [6], in assay [7] and in assay [8] was inactive.
With `CN(CCC(CCN1CCC(c2c[nH]c3ccccc23)CC1)c1ccccc1)C(=O)Nc1ccc(Cl)c(Cl)c1` (centres undefined), the figures for the growth inhibition in assay [1] and in assay [4] were 21% and 91% (active), respectively. The inhibition in assay [2] is 50% (active); in assay [3], 3%. Besides, the outcome in assay [5], in assay [6], in assay [7] and in assay [8] was inactive.
With `CCCCNC(=O)[C@H](Cc1ccccc1)NC(=O)c1ccc(O)c(-c2ccc(Cl)c(Cl)c2)c1`, the growth inhibition in assay [1] was 97% (active); in assay [4], 98% (active). Further, the results for the inhibition in assay [2] and in assay [3] were -8% and 3%, respectively. In addition, the outcome in assay [5], in assay [6], in assay [7] and in assay [8] was inactive.
